IL1B secr inh: qHTS for Inhibitors of Inflammasome Signaling: IL-1-beta AlphaLISA Primary Screen; THP-1 LPS/ATP IL-1B secretion, AlphaLISA, 16 h; stronger effect = lower value; activity change, % at 57.5 µM; actives 4.7% (n = 360,000); in the data active means activity change below about -50%; inconclusive means mostly about -30% to -49%
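Secreted IL-1B measured by AlphaLISA bead assay after 16 h compound exposure of THP-1 cells; compounds (final up to 57.5 uM) added 1 h before LPS (250 ng/mL) and ATP (1.25 mM) stimulation; lower signal means less secretion.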
HT1080 IDH1KD tx: qHTS for induction of synthetic lethality in tumor cells producing 2HG: qHTS for the HT-1080-IDH1KD cell line; HT-1080 IDH1 knockdown viability, ATP luminescence, 48 h; Potency, µM (highest dose often 46.1 µM), inactives show at the highest dose activity, negative = toxicity, actives largely listed as cytotoxic; actives 2% (n = 360,000);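 further: potency means the concentration at half of the fitted maximal effect; 0% = DMSO wells and -100% = cell-free medium wells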
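After a 2 h attachment period, IDH1KD HT-1080 cells took pin-transferred compound for 48 h at 37 °C; ATP-based luminescence after 10 min room-temperature reagent incubation reported viability.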
HT1080-NT tox: qHTS for induction of synthetic lethality in tumor cells producing 2HG: qHTS for the HT-1080-NT fibrosarcoma cell line; HT-1080-NT fibrosarcoma viability, CellTiter-Glo ATP luminescence, 48 h; Potency, µM (series often up to 46.1 µM), inactives show at the top dose activity, negative = less viability, usual class: cytotoxic; actives 1.6% (n = 360,000);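 further: NT is the 2HG producing partner of a matched IDH1 knockdown line; potency means the concentration at half of the fitted maximal effect; 0% = DMSO-treated cells and -100% = media-only wells without cells; nearly all actives have a fitted effect of over 55% in size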
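Luminescent CellTiter-Glo readout after 48 hours of compound exposure at 37 degrees C defined viability of HT-1080-NT cells. Activity was normalized to DMSO wells and cell-free media wells; concentration-response curves were fitted and assigned curve classes.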
TDP1 cell CPT: qHTS for Inhibitors of human tyrosyl-DNA phosphodiesterase 1 (TDP1): qHTS in cells in presence of CPT. chicken DT40 Tdp1-/-;hTDP1 cells + 20 nM CPT, ATP luminescence, 48 h. Potency, µM (titrated, usually from 46.2 µM), for inactives: at the top dose activity change, negative = growth inhibition, usual class: inhibitors. actives 12% (n = 420,000); further: potency means the concentration at half of the fitted maximal effect; nearly all actives have a fitted effect of over 55% in size
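Chicken DT40 Tdp1-/- cells complemented with human TDP1, 400 cells/well, exposed to compounds plus 20 nM camptothecin for at least 48 h at 37 C; viability read as ATP content by CellTiter-Glo luminescence.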
DT40 TDP1 no CPT: qHTS for Inhibitors of human tyrosyl-DNA phosphodiesterase 1 (TDP1): qHTS in cells in absence of CPT; DT40 Tdp1-/- hTDP1 cells, no CPT, ATP luminescence, 48 h; Potency, µM (titrated, usually from 46.2 µM), for inactives: top-dose activity change, negative = growth inhibition, actives largely listed as inhibitors; actives 15% (n = 420,000); further: potency means the concentration at half of the fitted maximal effect; nearly all actives have a fitted effect of over 55% in size
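Luminescent ATP content (CellTiter-Glo) served as the growth readout. Knockout chicken DT40 cells expressing human TDP1 were exposed to compounds without camptothecin for a minimum 48 hr at 37 °C.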
* marks the source's active call; other numbers are inactive results; ? = inconclusive; · = no result given. A selection: hits, their analogues and other compounds. The true share with any hit is near 19%. Unless noted, the call rests on the fitted dose curve; in most records, active means well fitted curve in the direction sought with a large enough effect; inconclusive means small, poorly fitted or top-dose-only effect, or another doubt; inactive means no such curve, though single readings can be large; an effect the other way counts as inactive or inconclusive. Unless noted, on the % scale 0 is the no-effect control and ±100 the full control effect.

SMILES	IL1B secr inh	HT1080 IDH1KD tx	HT1080-NT tox	TDP1 cell CPT	DT40 TDP1 no CPT
Fc1ccc(-n2nnnc2-c2cnc(-c3cccs3)nc2C(F)(F)F)cc1	-80*	?	-11%	6.5µM*	4.6µM*
CC(C)CC(=O)OC(C)(C)[C@@H]1Cc2c(ccc3ccc(=O)oc23)O1	12	14%	13%	?	?
COc1ccccc1-c1ccnc2c(-c3ccc(Br)cc3)c(C)nn12	·	·	·	-18%	-23%
CCCCCCN1CC(O)=C(c2nc3ccccc3[nH]2)C1=N	14	-25%	5%	-1%	-2%
COc1ccc(C(=O)C(=O)N2CCC(c3ccccc3)CC2)cn1	35	-1%	19%	?	?
CCCCC1=CC2=C(c3ccco3)C(=O)C(C)(OC(=O)c3ccc(OC)cc3)C(=O)C2=CN1CC(C)C (centres undefined)	-4	8%	23%	3.3µM*	5.2µM*
CCOC(=O)C1(Cc2ccc(Cl)cc2)CCN(CCCn2cccn2)CC1	-58*	-11%	-18%	?	21µM*
CCCCC1=CC2=C(c3ccco3)C(=O)C(C)(OC(=O)c3ccc(OC)cc3)C(=O)C2=CN1CC1CC1 (centres undefined)	-21	-2%	-9%	8.2µM*	18µM*
CC1(C)CC(=O)C2=C(C1)N=C1SCCC(=O)N1C2c1cccc([N+](=O)[O-])c1 (centres undefined)	0	7%	8%	-27%	-23%
O=C(N/N=C/c1cc2cc3c(cc2nc1Cl)OCO3)c1ccncc1	-16	5%	-5%	17%	-3%
Cc1ccc([C@H]2C(C(=O)O)=CC[C@@H](c3ccc4c(c3)OCO4)N2S(=O)(=O)c2ccc(C)cc2)cc1	4	-6%	-16%	-23%	-28%
CN(CC(=O)Nc1ccc(F)cc1)C(=O)CCc1ccccc1	-5	2%	0%	2%	-11%
CCCCCCCCOC(=O)/C=C/c1c(C)[nH]c(=O)[nH]c1=O	6	3%	-3%	?	7.3µM*
O=C(NCC[C@H]1CC[C@H](NS(=O)(=O)c2ccccc2F)[C@@H](CO)O1)c1ccc(F)cc1	8	12%	12%	1%	-12%
COc1cc(C2C(C#N)=C(N)Oc3cc(C)oc(=O)c32)cc(OC)c1OC (centres undefined)	16	16%	14%	?	23µM*
CC(Oc1cccc(Cl)c1)C(=O)Nc1ccc(S(=O)(=O)N(C)C2CCN(C)CC2)cc1 (centres undefined)	-57*	-7%	-1%	?	?
CC1(C(=O)NS(=O)(=O)C2CC2)CCCN(C(=O)Cc2ccc(F)cc2)C1 (centres undefined)	21	6%	28%	?	?
COc1cccc(CNC(=O)C2CCCN(c3nc4ccccc4n4cccc34)C2)c1 (centres undefined)	·	·	·	?	15µM*
CCOC(=O)c1ccccc1NC(=O)CSc1ccc(-c2sc(C)nc2C)nn1	·	·	·	15µM*	12µM*
COc1cc(/C=N/NC(=O)Nc2cccc3nsnc23)cc(OC)c1OC	-13	16%	10%	?	?
CCN1CCN(Cc2ccc(NC(=O)c3ccc(C)c(NC(=O)C(=O)c4c[nH]c5ccccc45)c3)cc2C(F)(F)F)CC1	-106*	15µM*	16µM*	2.6µM*	2.6µM*
O=c1c2oc3nc4c(cc3c2ncn1CCCc1ccccc1)CCCC4	-53*	-3%	-14%	?	?
OC[C@@H](O)[C@@H](O[C@H]1O[C@H](CO)[C@@H](O)[C@H](O)[C@H]1O)[C@H](O)[C@@H](O)CO	-10	8%	4%	0%	4%
COc1ccc(-n2c(=O)cnc3cnc(Nc4ccccc4)nc32)cc1	·	·	·	?	-20%
Cc1ccc(C)c(S(=O)(=O)NCc2ccc(C(=O)N3CCCCCC3)cc2)c1	5	-1%	-6%	?	23µM*
CS(=O)(=O)c1ccc2nc(NC(=O)C3CC3)sc2c1	77	0%	10%	-12%	-25%
O=c1c(-c2ccccc2)nc2cnc(N3CCOCC3)nc2n1-c1ccccc1	·	·	·	4%	-4%
